{"source": "the supplement of paper PMC6279402", "note": "Where a name gives a salt, the structure may show the parent alone. ± gives the standard deviation of the averaged measurements."}
{"system": "A549", "assay": "relative viability (normalised to negative control = 1, bortezomib = 0) (fraction); higher = less cytotoxic", "settings": "inflammatory serum-free RHB-A with cytokines + LPS; 5 d + 24 h CellTiter-Blue; compound 30 nM; GSK126 pretreatment: 5 uM GSK126"}
{"smiles": "CC[C@]1(O)C[C@@H]2CN(CCc3c([nH]c4ccccc34)[C@@](C(=O)OC)(c3cc4c(cc3OC)N(C)[C@H]3[C@@](O)(C(=O)OC)[C@H](OC(C)=O)[C@]5(CC)C=CCN6CC[C@]43[C@@H]65)C2)C1", "note": "[Vinblastine sulfate salt; Vinblastine sulfate]", "relative viability": "0.447 ± 0.011"}
{"smiles": "NCC(=O)CCC(=O)O", "note": "[Aminolevulinic acid hydrochloride; Aminolevulinic acid]", "relative viability": "1.08 ± 0.17"}
{"smiles": "CCN(CCO)CCCOc1ccc2c(Nc3cc(CC(=O)Nc4cccc(F)c4)[nH]n3)ncnc2c1", "note": "[AZD1152-HQPA(Barasertib)]", "relative viability": "0.73 ± 0.079"}
{"smiles": "COc1ccc(S(=O)(=O)N(C(C)=O)c2ccccc2/C=C/c2cc[n+]([O-])cc2)cc1", "relative viability": "0.924 ± 0.032"}
{"smiles": "CC[C@@]1(O)C(=O)OCc2c1cc1n(c2=O)Cc2cc3c(CN(C)C)c(O)ccc3nc2-1", "note": "[Topotecan HCl; Topotecan hydrochloride]", "relative viability": "0.421 ± 0.033"}
{"smiles": "CC[C@@H]1C(=O)N(C)c2cnc(Nc3ccc(C(=O)NC4CCN(C)CC4)cc3OC)nc2N1C1CCCC1", "relative viability": "0.451 ± 0.03"}
{"smiles": "CN(C)C/C=C/C(=O)Nc1cc2c(Nc3ccc(F)c(Cl)c3)ncnc2cc1O[C@H]1CCOC1", "note": "[BIBW2992; BIBW2992(Tovok)]", "relative viability": "0.389 ± 0.018"}
{"smiles": "O=C(O)c1ccc2c(c1)nc(Nc1cccc(Cl)c1)c1ccncc12", "relative viability": "0.707 ± 0.14"}
{"smiles": "Nc1nc(Cl)nc2c1ncn2[C@@H]1O[C@H](CO)[C@@H](O)[C@@H]1F", "note": "[Clofarabine]", "relative viability": "0.74 ± 0.12"}
{"smiles": "O=c1cc(-c2cccc3c2Sc2ccccc2S3)oc(N2CCOCC2)c1", "relative viability": "0.781 ± 0.04"}
{"smiles": "CC(C)CC(=O)Nc1n[nH]c2c1CN(C(=O)C1CCN(C)CC1)C2(C)C", "relative viability": "0.84 ± 0.097"}
{"smiles": "O=C(Nc1ccc(OC(F)(F)F)cc1)c1sccc1NCc1ccnc2ccccc12", "relative viability": "1.07 ± 0.025"}
{"smiles": "Cc1cc(Nc2nc(N[C@@H](C)c3ncc(F)cn3)ncc2Cl)[nH]n1", "relative viability": "0.912 ± 0.1"}
{"smiles": "CO[C@H]1C[C@@H]2CC[C@@H](C)[C@@](O)(O2)C(=O)C(=O)N2CCCC[C@H]2C(=O)O[C@H]([C@H](C)C[C@@H]2CC[C@@H](OC(=O)C(C)(CO)CO)[C@H](OC)C2)CC(=O)[C@H](C)/C=C(\\C)[C@@H](O)[C@@H](OC)C(=O)[C@H](C)C[C@H](C)/C=C/C=C/C=C/1C", "note": "[CCI-779; Temsirolimus]", "relative viability": "0.532 ± 0.038"}
{"smiles": "COc1c2occc2cc2ccc(=O)oc12", "note": "[Methoxsalen]", "relative viability": "0.902 ± 0.065"}
{"smiles": "COc1ccc(-c2ccc3c(N4CCOCC4)nc(N4C[C@@H](C)O[C@@H](C)C4)nc3n2)cc1CO", "relative viability": "0.708 ± 0.013"}
{"smiles": "COc1cc2c(Oc3ccc4[nH]c(C)cc4c3F)ncnc2cc1OCCCN1CCCC1", "note": "[Cediranib(AZD2171)]", "relative viability": "0.943 ± 0.053"}
{"smiles": "Cn1c(=O)n(-c2ccc(C(C)(C)C#N)cc2)c2c3cc(-c4cnc5ccccc5c4)ccc3ncc21", "relative viability": "0.581 ± 0.063"}
{"smiles": "Nc1nc(Nc2ccc(S(N)(=O)=O)cc2)nn1C(=O)c1c(F)cccc1F", "relative viability": "0.96 ± 0.1"}
{"smiles": "Oc1cccc(-c2nc(N3CCOCC3)c3oc4ncccc4c3n2)c1", "relative viability": "0.743 ± 0.082"}
{"smiles": "CC(C)n1nc(-c2cc3cc(O)ccc3[nH]2)c2c(N)ncnc21", "relative viability": "0.686 ± 0.035"}
{"smiles": "Cn1cc(C2=C(c3ccc(Cl)cc3Cl)C(=O)NC2=O)c2ccccc21", "relative viability": "0.787 ± 0.042"}
{"smiles": "O=C1NC(=O)/C(=C/c2ccc(-c3ccc(F)cc3O)o2)S1", "relative viability": "0.977 ± 0.15"}
{"smiles": "CC1=C(/C=C/C(C)=C/C=C/C(C)=C/C(=O)O)C(C)(C)CCC1", "note": "[Retinoic acid; Tretinoin; 13-cis-retinoic acid]", "relative viability": "1.04 ± 0.088"}
{"smiles": "Cc1cc(C(=O)NOCCO)c(Nc2ccc(I)cc2F)n(C)c1=O", "relative viability": "0.137 ± 0.0076"}
{"smiles": "C[C@@H](Oc1cc(-n2cnc3ccc(CN4CCN(C)CC4)cc32)sc1C(N)=O)c1ccccc1C(F)(F)F", "relative viability": "0.481 ± 0.028"}
{"smiles": "O=c1[nH]cc(F)c(=O)[nH]1", "note": "[5-Fluorouracil; Fluorouracil]", "relative viability": "0.96 ± 0.07"}
{"smiles": "O=C(c1ccc(OCCN2CCCCC2)cc1)c1c(-c2ccc(O)cc2)sc2cc(O)ccc12", "note": "[Raloxifene HCl; Raloxifene hydrochloride]", "relative viability": "0.955 ± 0.064"}
{"smiles": "NC1(Cc2ccc(Cl)cc2)CCN(c2ncnc3[nH]ccc23)CC1", "relative viability": "0.832 ± 0.029"}
{"smiles": "CC(=O)O[C@]1(C(C)=O)CC[C@H]2[C@@H]3C=C(C)C4=CC(=O)CC[C@]4(C)[C@H]3CC[C@@]21C", "note": "[Megestrol acetate]", "relative viability": "1.35 ± 0.04"}
{"smiles": "Nc1nccc(Oc2ccc(NC(=O)c3c[nH]cc(-c4ccc(F)cc4)c3=O)cc2F)c1Cl", "relative viability": "0.87 ± 0.13"}
{"smiles": "COc1cc(OC)c(/C=C/S(=O)(=O)Cc2ccc(OC)c(NCC(=O)O)c2)c(OC)c1", "relative viability": "0.4 ± 0.058"}
